Results published in PubChem BioAssay AID623944 (Vanderbilt Specialized Chemistry Center, 2012).
Activity calls are given as the source filed them. The rule behind the calls is not given here.

Test: PubChem AID 623944
Details: Ricerca radioligand binding panel, % inhibition, at 10 µM, stronger effect = higher value

Compound: O=C(Nc1ccc(N(Cc2ccsc2)C(=O)Cn2nnc3ccccc32)cc1)C1CC1
- inhibition (GABA-A flunitrazepam site inhibition): 22%
- inhibition (adenosine A3 binding inhibition): 20%
- inhibition (androgen receptor binding inhibition): 42%
- inhibition: 75% (inactive)
- inhibition (cannabinoid CB1 binding inhibition): 25%
- inhibition (dopamine D2S binding inhibition): 4%
- inhibition (dopamine transporter binding inhibition): 12%
- inhibition (hERG binding inhibition): 15%
- inhibition (kappa opioid binding inhibition): 20%
- inhibition (muscarinic M1 binding inhibition): -7%
- inhibition (norepinephrine transporter binding inhibition): 18%
- inhibition (serotonin transporter binding inhibition): -1%
- inhibition (sigma receptor binding inhibition): 42%
